According to PubChem BioAssay AID435000 (NMMLSC, 2010):
Some of the results follow.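 Rule for the calls: active = fluorescence response below 15%; inactive = the rest.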

Experiment: DHE quenching or ROS scavenging interference in aged yeast, artefact control for yeast caloric restriction mimetic project, S. cerevisiae BY4741, flow cytometry (AID 435000);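 note: percent of the mean fluorescence averaged over all compound wells on the plate; lower means stronger quenching of DHE signal or ROS scavenging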
Conditions: at 10 µM, stronger effect = lower value

Fluorescence response, inactive:
CCn1c2ccccc2c2cc(CC(N)=O)ccc21 105%
O=C(Nc1ccccc1N1CCCC1)c1ccc2ccccc2c1 103%
CCN(CC)C(=O)CSc1nnc(-c2cccc(OC)c2)o1 110%
Cc1cc(C(F)F)n2nc(C(=O)Nc3ccc(S(=O)(=O)NC45CC6CC(CC(C6)C4)C5)cc3)nc2n1 104%
COc1cccc(NC(=O)NCCN2CCCCC2)c1 93.8%
CCN(CC)c1ccc(NC(=O)CN2CCN(c3ccccn3)CC2)cc1 95.7%
CC(=O)c1ccc2c(c1)c1ccccc1n2CC(C)C 107%
COc1cc(NC(=O)CSc2ccc(-c3cccnc3)nn2)cc(OC)c1 123%
CC(C)NC(=O)/C(C#N)=C\c1ccc(N(C)C)c(Br)c1 92.3%
Cc1ccc2cccc(S(=O)(=O)N3CCN(c4ccccc4F)CC3)c2n1 104%
CSc1sc(C(=O)NNC(=O)c2ccc(Cl)cc2)c2c1C=CCC2 92.4%
Cc1ccccc1NC(=O)NCC1CCN(Cc2cccc(Cl)c2)CC1 101%
Cc1ccc(-c2nn(C(C)(C)C)c3ncnc(N)c23)cc1 99.5%
O=C(Nc1ccc(Br)cn1)c1ccc([N+](=O)[O-])cc1Cl 94%
CN1CCN(c2cc3c(cc2F)c(=O)c(C(=O)O)cn3CCF)CC1 100%
CC1CCCN(S(=O)(=O)c2ccc(C(=O)Nc3nnc(-c4ccncc4)o3)cc2)C1 (configuration not stated) 109%
CNC(=O)c1cccc2nc3ccccc3nc12 105%
CCCC(C)C(=O)OCC(=O)Nc1c(Br)cc(C)cc1Br (configuration not stated) 89.1%
Cc1ccc(C23CC4CC(CC(C(=O)NCC(=O)O)(C4)C2)C3)cc1 94.6%
COc1ccc(CCNC(=O)c2ccccc2-c2ccccc2C(=O)O)cc1OC 110%
Cc1cc(=O)n2[nH]c(-c3cccc(Cl)c3)cc2n1 92.6%
CCn1c2ccccc2c2cc(NC(=O)CNC)ccc21 112%
